# From PubChem
# Most compounds without a hit are left out; they make up all but 3.6% or so of the library.
# S16 F2sN tox: cytotoxicity in S16 Pmp22-F2sN Schwann cells. AID 1508642. S16 Pmp22-F2sN Schwann cells viability, CellTiter-Glo, 24 h. 0.48% of 43,000 active. Potency, µM (titrated, usually from 57.5 µM), for the others: top-dose activity change, negative = cytotoxicity, most hits filed as cytotoxic; note: potency is the fitted concentration of half-maximal effect; % is set by controls: 0 for no effect and ±100 for the full control effect; nearly all actives have a fitted effect of over 65% in size
#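 Luminescence from CellTiter-Glo, read by CCD camera after a 15 min room-temperature incubation, served as the viability signal. Reporter Schwann cells (S16 Pmp22-F2sN) had been treated with pin-transferred compounds for 24 h at 37C.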
# PMP22 txn prim: modulates PMP22 transcription in S16 Schwann cells; Potency, µM (highest dose often 57.5 µM), inactives show at the top dose activity change, negative = inhibition, actives largely listed as inhibitors; S16 Pmp22-F2sN Schwann cells (luciferase reporters placed in the Pmp22 gene), FLuc/NLuc coincidence luminescence, 24 h; AID 1508649; 2% of 43,000 active; active = clear falling dose curves in both reporters; inconclusive = both reporters move, but less clearly or upward; inactive = either reporter flat; the % is the NLuc reporter signal; note: potency is the fitted concentration of half-maximal effect; % is set by controls: 0 for no effect and ±100 for the full control effect
#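 qHTS, 1536-well. Cells seeded, compounds added by pin tool, 24 h 37C. Nano-Glo reagent 1 (lysis/FLuc), 10 min RT, read; Stop&Glo, 10 min RT, read NLuc.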
# HTT-AS promoter: HTT-AS promoter activation | Potency, µM (series often up to 57.5 µM), for inactives: at the top dose activity change, positive = activation, usual class: activators | AID 1508624 | HEK293 HTT-AS promoter firefly luciferase reporter, 24 h; response scale: percent change from vehicle, -100% = no light | 0.24% of 48,000 active; note: potency is the fitted concentration of half-maximal effect; nearly all actives have a fitted effect of over 55% in size
#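 Luminescence was read after Dual-Glo reagent and a 10 min room-temperature incubation. Values were normalized to vehicle (0% activity) and zero RLU (-100% activity). Reporter HEK293 cells had been exposed to compounds (up to 57.5 uM final) for 24 h.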
# SKOV3 invasion: inhibitors of ovarian cancer cell adhesion and invasion in omental model; SKOV3ip1-GFP adhesion/invasion on 3D omental model, fluorescence; Potency, µM (top dose mostly 45.8 µM), inactives show top-dose activity change, negative = inhibition, hits mostly inhibitors; 0.1% of 46,000 active;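 note: potency is the fitted concentration of half-maximal effect; plate controls were DMSO wells for no effect and tomatine positive control wells for full effect; nearly all actives have a fitted effect of over 65% in size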
#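 qHTS, 4-pt dose (0.36-46 umol/L); SKOV3ip1-GFP, 1,200 cells/well, no FBS; primary omental fibroblast/mesothelial co-culture 48 h pre-grown; 2 h RT + 16 h 37 C; PBS wash, 4% PFA; GFP count 488/509 nm.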
# mTORC1 inh: mTORC1 pathway inhibition measured by phospho-rpS6; Tsc2-/- p53-/- MEF, phospho-rpS6 immunofluorescence/PI, 24 h; Potency, µM (top dose mostly 38.3 µM), without a hit: top-dose activity change, negative = inhibition, usual class: inhibitors; 0.78% of 44,000 active;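 note: potency is the fitted concentration of half-maximal effect; plate controls were DMSO for no effect and rapamycin for full effect; nearly all actives have a fitted effect of over 50% in size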
#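 Tsc2-/-, p53-/- MEFs (empty-vector stable line) in DMEM + 10% FBS were treated with compounds 24 h at 37 degree Celsius, fixed, and immunostained for phospho-rpS6 (Alexa-488) with propidium iodide counterstain. Laser-scanning cytometry gave % positive cells, normalized against 7.5 nM rapamycin and DMSO.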
# HTT promoter inh: inhibits huntingtin promoter activity | HEK293 HTT promoter firefly luciferase reporter, 24 h | Potency, µM (top dose mostly 57.5 µM), inactives show at the highest dose activity change, negative = inhibition, usual class: inhibitors | 0.93% of 48,000 active; note: potency is the fitted concentration of half-maximal effect; nearly all actives have a fitted effect of over 50% in size
#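 Firefly luciferase readout (Dual-Glo, 10 min RT) after 24 h, 37 °C compound exposure (final up to 57.5 uM) of HEK293 reporter cells cultured 24 h beforehand; PTC124 at 50 uM final as control inhibitor; activity scaled vehicle 0%, zero RLU -100%.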
# NLuc saturating: inhibits NanoLuc at saturating substrate, PMP22 counter-screen. shares compounds with PMP22 txn prim. Secreted NLuc enzyme (filtered S16 cell medium), Nano-Glo luminescence. Potency, µM (doses to about 57.5 µM), for inactives: top-dose activity change, negative = inhibition, most hits filed as inhibitors. 4% of 690 active. AID 1508638; note: potency is the fitted concentration of half-maximal effect; % is set by controls: 0 for no effect and ±100 for the full control effect
# NLuc Km ctr: inhibits NanoLuc under Km conditions, PMP22 counter-screen; shares compounds with PMP22 txn prim; secreted NLuc enzyme, coelenterazine luminescence, Km conditions; Potency, µM (series often up to 57.5 µM), for inactives: top-dose activity change, negative = inhibition, most hits filed as inhibitors; 5% of 690 active; AID 1508639; note: potency is the fitted concentration of half-maximal effect; % is set by controls: 0 for no effect and ±100 for the full control effect
# FLuc counter: inhibits firefly luciferase, PMP22 counter-screen | shares compounds with PMP22 txn prim | purified P. pyralis FLuc, luminescence, 10 min | Potency, µM (top dose mostly 57.5 µM), for inactives: at the highest dose activity, negative = inhibition, most hits filed as inhibitors | 690 tested, under 10 active | AID 1508640; note: % of control where 0% means no effect
# Target sequence (P08659 whole entry, looked up): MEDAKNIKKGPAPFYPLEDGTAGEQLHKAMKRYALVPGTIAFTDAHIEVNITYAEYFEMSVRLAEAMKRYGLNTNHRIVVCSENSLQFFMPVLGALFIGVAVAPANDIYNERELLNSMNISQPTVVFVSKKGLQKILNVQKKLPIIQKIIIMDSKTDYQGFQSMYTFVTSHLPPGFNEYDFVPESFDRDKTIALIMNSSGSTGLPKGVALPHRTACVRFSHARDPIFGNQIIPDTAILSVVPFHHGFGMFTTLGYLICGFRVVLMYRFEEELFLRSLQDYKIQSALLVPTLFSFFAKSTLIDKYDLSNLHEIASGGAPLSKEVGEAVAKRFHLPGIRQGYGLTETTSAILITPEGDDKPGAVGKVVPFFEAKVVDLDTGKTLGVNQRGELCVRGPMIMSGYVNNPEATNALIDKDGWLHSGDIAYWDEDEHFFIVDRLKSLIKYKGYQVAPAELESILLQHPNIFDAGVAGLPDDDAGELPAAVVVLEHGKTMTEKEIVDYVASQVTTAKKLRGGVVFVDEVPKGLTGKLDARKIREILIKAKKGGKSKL
# S16 viab conf: S16 Schwann cell cytotoxicity, confirmatory | 7% of 690 active | Potency, µM (highest dose often 57.5 µM), inactives show at the top dose activity change, negative = viability loss, most hits filed as cytotoxic | shares compounds with PMP22 txn prim | S16 Schwann cells viability, CellTiter-Glo ATP luminescence, 24 h; note: potency is the fitted concentration of half-maximal effect; % is set by controls: 0 for no effect and ±100 for the full control effect
# PMP22 txn cnf: PMP22 transcription modulation, confirmatory; shares compounds with PMP22 txn prim; S16 Schwann cells Pmp22-F2sN, dual luciferase, 24 h; Potency, µM (series often up to 57.5 µM), for the others: top-dose activity change, negative = inhibition, hits mostly inhibitors; 22% of 690 active; AID 1508646; active = clear falling dose curves in both reporters; inconclusive = both reporters move, but less clearly or upward; inactive = either reporter flat; the % is the FLuc reporter signal; note: potency is the fitted concentration of half-maximal effect
# PMP22 HiBiT cnf: confirmation of modulators of rat PMP22 protein expression. shares compounds with PMP22 txn prim. S16 Schwann cells Pmp22-HiBiT, luminescence, 48 h. Potency, µM (titrated, usually from 27.9 µM), inactives show at the top dose activity change, negative = inhibition, most hits filed as inhibitors. 95 tested, under 10 active
# Target sequence (P25094 whole entry, looked up): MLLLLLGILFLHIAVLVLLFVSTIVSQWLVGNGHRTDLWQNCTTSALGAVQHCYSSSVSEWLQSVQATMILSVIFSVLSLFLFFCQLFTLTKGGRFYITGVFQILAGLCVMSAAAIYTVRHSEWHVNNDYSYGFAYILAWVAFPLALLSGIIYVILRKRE
# Numbers without * were called inactive; i = inactive; ? = inconclusive; . = no result given; [ ] = dose if it differs, or a comment. Unless noted, calls come from the whole dose curve; as a rule, active = well fitted curve in the direction sought with a large enough effect; inconclusive = small, poorly fitted or top-dose-only effect, or another doubt; inactive = no such curve, though single readings can be large; an effect the other way counts as inactive or inconclusive.
SMILES,S16 F2sN tox,PMP22 txn prim,HTT-AS promoter,SKOV3 invasion,mTORC1 inh,HTT promoter inh,NLuc saturating,NLuc Km ctr,FLuc counter,S16 viab conf,PMP22 txn cnf,others
CN(C)CC1CCN(C2CCN(C(=O)c3cccc(-c4cc(O)c5ncccc5c4)c3)CC2)CC1,.,.,.,.,.,-27%,.,.,.,.,.,
Cc1cccc(C(=O)Nc2cccc(C(=O)OCc3cc(=O)n4nc(C(C)C)sc4n3)c2)c1,-7%,13µM*,12%,30%,13%,5%,2%,0%,?,-15%,30%,
COc1ccc(C(C)=O)cc1CSc1nc(NCc2ccccc2)c2ccccc2n1,-8%,?,-37%,i,-8%,?,.,.,.,.,.,
CCOC(=O)c1ccc(N2C(=O)c3n[nH]c(-c4ccco4)c3C2c2ccc(F)cc2)cc1 (centres undefined),?,?,-57%,i,0%,?,.,.,.,.,.,
O=C(CSc1nccn1Cc1ccco1)Nc1ccc(F)cc1,15%,12%,34%,-22%,-6%,-4%,.,.,.,.,.,
Cn1nc(C(=O)NCc2ccc(Cl)cc2)c2c1-c1ccccc1S(=O)(=O)C2,?,15µM*,-30%,-6%,9%,?,-9%,-17%,0%,2%,?,
Cn1c(=O)n(-c2ccc3c(c2)OCO3)c2nc(-c3ccc(Cl)cc3)nc(C(N)=O)c21,23%,?,-12%,i,-2%,-4%,-4%,-1%,4%,-9%,-27%,
Cc1ccc(Nc2cc(-c3cccc(N4C(=O)c5ccccc5C4=O)c3)ncn2)cc1NS(C)(=O)=O,.,.,-58%,-12%,.,?,.,.,.,.,.,
COc1ccccc1[C@H](c1cccc2ccccc12)[C@@](C)(C#N)C(=O)N1CCC(c2cccc(C(F)(F)F)c2)CC1,.,.,-11%,-1%,.,-4%,.,.,.,.,.,
CCOC(=O)c1cc2c(=O)n3ccccc3nc2n(Cc2ccco2)c1=NC(=O)c1ccc(C(C)(C)C)cc1,-18%,?,-2%,i,16%,-19%,.,.,.,.,.,
COc1cccc(-n2c(SCC(=O)Nc3c(C)cc(C)cc3C)nc3c([nH]c4ccccc43)c2=O)c1,-1%,12µM*,-36%,-16%,?,?,-6%,-11%,4%,2%,?,
C[C@@H](O[C@H]1OCCN(Cc2n[nH]c(=O)[nH]2)[C@H]1c1ccc(F)cc1)c1cc(C(F)(F)F)cc(C(F)(F)F)c1,.,.,-44%,.,.,-27%,.,.,.,.,.,
C[N+]1(C)[C@@H]2CC(OC(=O)[C@H](CO)c3ccccc3)C[C@H]1[C@H]1O[C@@H]12 (some centres undefined),.,.,14%,10%,.,21%,.,.,.,.,.,
CCCNC(=O)c1ccc2c(c1)N=C(C)c1c(C)ccc(C)c1S2,3%,0.39µM*,-54%,-6%,?,?,-6%,?,0%,16%,?,
COc1ccc(OC)c(C2c3c(-c4ccc(Br)cc4)n[nH]c3C(=O)N2c2ccc(Cl)cc2)c1 (centres undefined),?,?,-40%,?,-12%,-27%,.,.,.,.,.,
COc1ccc(N(CC(=O)Nc2cc(Cl)ccc2C)S(=O)(=O)c2c(C)noc2C)cc1,-5%,14µM*,-48%,-30%,-17%,?,-8%,?,1%,-8%,?,PMP22 HiBiT cnf=?
Cc1cc(C)cc(-n2c(SCC(=O)Nc3nnc(C)s3)nc3c([nH]c4ccccc43)c2=O)c1,14%,16µM*,-18%,14%,0%,-11%,?,?,4%,-5%,?,
CCN1CCN(c2nc3c(S(=O)(=O)c4ccc(C)cc4)nnn3c3ccsc23)CC1,-20%,17µM*,-18%,i,3%,-12%,-6%,-17%,0%,9%,-35%,
O=C(NCCC1=CCCCC1)c1ccc2c(c1)N(Cc1ccccc1)C(=O)c1ccccc1S2=O (centres undefined),-9%,13µM*,-34%,i,2%,-30%,-8%,5%,6%,-11%,-36%,
COc1ccc(NC(=O)CCNS(=O)(=O)c2ccc3c(c2)CCN3C(=O)C2CC2)cc1Cl,-25%,14µM*,-39%,-25%,-24%,?,?,?,-5%,-7%,-38%,
Oc1ccc(NCc2ccccc2OCc2ccccc2F)cc1,28µM*,20µM*,-2%,?,-26%,-18%,?,?,?,-7%,-7%,
CCOC(=O)N1c2ccc(C(F)(F)F)cc2[C@@H](N(Cc2cc(C(F)(F)F)cc(C(F)(F)F)c2)C(=O)OC)C[C@H]1CC,.,.,-12%,4%,.,-31%,.,.,.,.,.,
C[C@@H]1[C@H](C)CC[C@]2(C(=O)O)CC[C@]3(C)C(=CC[C@@H]4[C@@]5(C)CC[C@H](O)C(C)(C)[C@H]5CC[C@]43C)[C@@H]12,.,.,-19%[116 µM],4%[92.2 µM],.,-12%[116 µM],.,.,.,.,.,
COc1ccc(OC(=O)CSc2nnc(-c3ccc(F)cc3)o2)cc1,-6%,-13%,-6%,8%,-1%,3%,.,.,.,.,.,
CCOc1ccc(-c2c(C)nn3c(C)c(C(=O)NCC(C)c4ccccc4)cnc23)cc1OCC (centres undefined),4%,17µM*,-30%,i,-16%,?,?,?,-3%,-16%,?,
